Bioassay records as filed in PubChem.
Tau ThT inhib – qHTS for Inhibitors of Tau Fibril Formation, Thioflavin T Binding. recombinant tau K18 P301L, heparin-induced fibrillization, ThT fluorescence. Potency, µM (titrated, usually from 57.4 µM), for inactives: top-dose activity, negative = inhibition, actives largely listed as inhibitors. 270,000 tested, 2.1% active. AID 1460, 2008; further: nearly all actives have a fitted effect of over 55% in size
Target sequence (P10636 561-689 P618L limits assumed): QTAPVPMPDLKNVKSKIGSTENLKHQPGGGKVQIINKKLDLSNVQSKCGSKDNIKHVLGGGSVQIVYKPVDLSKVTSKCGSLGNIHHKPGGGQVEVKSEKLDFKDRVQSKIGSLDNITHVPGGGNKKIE
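Using a mix of unlabeled (15 uM) and Alexa 594-labeled (0.24 uM) tau K18 P301L, heparin-triggered fibrillization over 6 hr at 37 C was scored by ThT fluorescence.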
Tau fluor counter – Counterscreen qHTS for Inhibitors of Tau Fibril Formation, Fluorescence Polarization | tau K18 P301L (four-repeat tau fragment) Alexa594 fluorescence, heparin fibrillization | Potency, µM (titrated, usually from 57.7 µM), for inactives: at the top dose activity change, negative = decrease | 280,000 tested, 0.93% active | AID 1463, 2008; further: nearly all actives have a fitted effect of over 55% in size
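Human K18 P301L tau (15 uM unlabeled plus 0.24 uM Alexa 594-labeled, final) in 100 mM sodium acetate pH 7 was mixed with compound and 20 uM heparin and incubated 6 hr at 37 C.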
TexasRed fluor – Total Fluorescence Counterscreen for Inhibitors of the Interaction of Thyroid Hormone Receptor and Steroid Receptor Coregulator 2 | TRb/SRC2 Texas Red total fluorescence interference | Potency, µM (doses to about 106 µM), inactives show at the highest dose fluorescence change, negative = quenching | 280,000 tested, 0.29% active; active means well fitted curve in either direction with a large enough effect; inconclusive means small, poorly fitted or top-dose-only effect
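Human TRβ ligand-binding domain (0.6 uM) and Texas Red SRC2 peptide (20 nM) in Tris buffer with 1 uM T3 and 5% DMSO were incubated with pinned compound for 5 hr at ambient temperature. Total fluorescence was computed as S + 2P (555/632 nm).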
Tau fibril FP – qHTS for Inhibitors of Tau Fibril Formation, Fluorescence Polarization; Microtubule-associated protein tau (Homo sapiens), P10636; K18 P301L tau heparin fibrillization, Alexa594 FP, 6 h; Potency, µM (series often up to 57.7 µM), for inactives: at the top dose activity, negative = inhibition, usual class: inhibitors; 280,000 tested, 0.39% active; further: nearly all actives have a fitted effect of over 55% in size
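K18 P301L tau (15 uM unlabeled/0.24 uM Alexa 594-labeled, final) + compound + heparin 20 uM final; 100 mM NaOAc pH 7; 6 hr 37 C; ThT 30 uM final added, 1 hr RT; FP ex 555/em 632 nm.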
TRb-SRC2 inh – qHTS for Inhibitors of the Interaction of Thyroid Hormone Receptor and Steroid Receptor Coregulator 2; Thyroid hormone receptor beta (Homo sapiens), P10828; TRbeta-SRC2 peptide binding, fluorescence polarization; receptor liganded with 1 µM T3; Potency, µM (doses to about 106 µM), for the others: at the highest dose activity change, negative = inhibition, actives largely listed as inhibitors; 280,000 tested, 0.065% active;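 further: plate controls were bound peptide for no effect and peptide without receptor for full effect; nearly all actives have a fitted effect of over 50% in size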
Target sequence (P10828 whole entry, looked up): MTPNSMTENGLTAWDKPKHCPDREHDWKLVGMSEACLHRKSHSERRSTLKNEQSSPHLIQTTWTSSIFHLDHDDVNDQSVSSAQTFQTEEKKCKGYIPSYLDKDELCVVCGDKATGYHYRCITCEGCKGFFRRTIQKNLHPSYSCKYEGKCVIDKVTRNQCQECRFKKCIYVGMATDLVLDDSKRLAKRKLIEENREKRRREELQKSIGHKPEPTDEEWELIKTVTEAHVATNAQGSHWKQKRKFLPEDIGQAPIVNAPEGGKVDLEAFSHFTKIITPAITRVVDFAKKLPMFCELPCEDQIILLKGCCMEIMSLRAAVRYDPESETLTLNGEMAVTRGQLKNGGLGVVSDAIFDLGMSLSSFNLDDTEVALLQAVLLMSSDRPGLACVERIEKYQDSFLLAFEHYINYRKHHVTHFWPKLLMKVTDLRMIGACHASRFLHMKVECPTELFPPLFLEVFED
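TRb LBD 0.6 uM + Texas Red SRC2 peptide 20 nM, 1 uM T3, Tris buffer w/ 5% DMSO; compound pinned, 5 h RT; FP read ex 555/em 632; normalized to unbound and bound controls.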
* marks the source's active call; other numbers are inactive results; ? = inconclusive; / = no result given; [ ] = dose if it differs, or a comment. Sampled rows, rich in hits. Any-hit rate of the full collection: about 3%. Unless noted, the call rests on the fitted dose curve; in most records, active means well fitted curve in the direction sought with a large enough effect; inconclusive means small, poorly fitted or top-dose-only effect, or another doubt; inactive means no such curve, though single readings can be large; an effect the other way counts as inactive or inconclusive. Unless noted, on the % scale 0 is the no-effect control and ±100 the full control effect; potency means the concentration at half of the fitted maximal effect.

SMILES	Tau ThT inhib	Tau fluor counter	TexasRed fluor	Tau fibril FP	TRb-SRC2 inh
Cc1ccccc1Nc1oc(-c2ccccc2)nc1CCc1ccccc1	-8%	-15%	-1%	?	6%
COc1cc(O)c2c(c1)C(=O)c1cc(C)cc(O)c1C2=O	?	-17%	-3%	-4%	-11%
COc1cc(/C=C/C(=O)N2CCCN(C(=O)/C=C/c3cc(OC)c(OC)c(OC)c3)CC2)cc(OC)c1OC	-3%	5%	1%	0%	-1%
CCOC(=O)c1c(N)sc2c1CCSC2	25µM*	?	-3%	-14%	3%
Nc1nn(-c2ccccc2)c(N)c1N=Nc1ccccc1	5µM*	-28%	-1%	4%	-4%
CC(=O)Cn1cnc2c(sc3nc(C)cc(C)c32)c1=O	-4%	-3%	0%	3%	-2%
Cc1ccc(CCNC(=O)C(C)n2nc(C)c3c(C)n(-c4ccc(C)cc4)nc3c2=O)cc1 (stereo unspecified)	10%	10%	-3%	1%	-3%
CC(C)CSc1ccccc1NC(=O)c1sc2nc(-c3ccncc3)ccc2c1N	-16%	3.2µM*[quencher]	-3%	3%	5%
COc1ccc(N=Nc2ccc(O)c3ncccc23)cc1	1.4µM*	-26%	-4%	?	3%
Cc1ccccc1-c1cc(C(=O)Nc2sc(C)c(C)c2C(N)=O)c2ccccc2n1	22µM*	?	2%	?	0%
CCC(C)NC(=O)C1CCN(C(=O)c2cc3sccc3n2Cc2ccc(Cl)cc2)CC1 (stereo unspecified)	-17%	-12%	2%	-10%	4%
O=C(NCC(c1cccnc1)N1CCN(Cc2ccccc2)CC1)C(=O)Nc1ccc(F)cc1 (stereo unspecified)	5%	5%	5%	-2%	-8%
C/C(=N/N=C/c1ccc(N(C)C)cc1)c1ccccc1	8.9µM*	?	-1%	2%	-1%
COc1ccc(/C=C/C(=O)c2ccc(OC)cc2OC)c(OC)c1	?	-19%	0%	5%	6%
CCc1ccc(NC(=O)C2CCN(C(=O)N3CC(CC)Oc4ccccc43)CC2)cc1 (stereo unspecified)	?	16µM*[quencher]	-3%	?	0%
CCn1c(C)nc2cc(C(=O)NNC(=S)Nc3ccc(Cl)cc3Cl)ccc21	0%	-2%	8.9µM*[quencher]	7%	-21%[53 µM]
O=C(O)c1ccc(N/N=C/C(Br)=C/c2ccccc2)cc1	14µM*	?	-5%	7%	-1%
CCOC(=O)Cc1ccc(NC(=O)NCc2c(-n3cccc3)sc3c2CCCC3)cc1	-4%	-11%	0%	2%	3%
CCc1ccc(/C=N/NC(=O)c2ccccn2)cc1	-7%	4%	-1%	1%	3%
O=C(Nc1nnc(COc2ccccc2F)s1)Nc1ccccc1F	/	?	-1%	14µM*	-9%
Cc1cccc(C)c1OCCn1c(C2CC(=O)N(Cc3ccc(F)cc3)C2)nc2ccccc21 (stereo unspecified)	?	-20%	-3%	3%	2%
CN1C2C=C3C(C#N)=C(N)C(C#N)(C#N)[C@@H](c4cccs4)C3C1CC2 (stereo partly specified)	20µM*	-14%	0%	?	-5%
CC(=O)c1ccc(NC(=O)Nc2cccc(Cl)c2)cc1	?	14µM*[quencher]	1%	20µM*	4%
Cc1cc(C(=O)CSc2nnnn2-c2ccccc2)c(C)n1-c1ccc2c(c1)OCO2	?	?	2%	-1%	-3%
Cc1cc(C)[n+]2[nH]c(N)c(N=Nc3ccccc3)c2n1	16µM*	-21%	-2%	4%	3%
SMILES	Tau ThT inhib	Tau fluor counter	TexasRed fluor	Tau fibril FP	TRb-SRC2 inh
CCCN1C(=O)/C(=C2\SC(N3CCCCC3)=NC2=O)c2ccccc21	16µM*	?	-7%	3%	0%
O=C(Nc1nc(-c2ccccn2)cs1)c1cc(Cl)ccc1[N+](=O)[O-]	?	-22%	-6%	4%	-1%
COc1ccc(NC(=S)NNc2ccc(S(=O)(=O)Nc3ccccc3C(=O)O)cc2[N+](=O)[O-])cc1	13µM*	10µM*[quencher]	-11%	?	2%
CC(C)c1nc2ccc(C(=O)NCCCN3CCN(c4cccc(Cl)c4)CC3)cc2o1	?	-10%	-1%	4%	7%
O=C1C2=CC[C@H]3C(=O)N(Cc4ccccc4)C(=O)[C@@H]3[C@@H]2[C@H](O)[C@@H]2O[C@H]12	?	-18%[11.6 µM]	?	?	4%[11.2 µM]
N#C/C(=C/c1ccc([N+](=O)[O-])cc1)C(=O)Nc1ccccc1O	?	-21%	0%	-1%	-14%
CCCCN(CCCC)CC(O)Cn1cc(/C=C/C(=O)c2ccccc2)c2ccccc21 (stereo unspecified)	?	?	-2%	-7%	-7%
CCc1ccc(C2NC(=S)NC3=C2C(=O)N(c2ccccc2OC)C(c2ccc(CC)cc2)N3)cc1 (stereo unspecified)	?	-29%	1%	?	-3%
Cc1ccc(NC(=O)NC2=NN(c3ccccc3)C(=O)/C2=C2/CCCN2C)cc1	?	?	1%	?	6%
O=C(CSc1nc2ccccc2nc1Cc1ccccc1)Nc1ccccc1C(F)(F)F	-4%	-8%	-1%	-6%	-2%
COc1cccc(-n2c(=O)c3c(C)c(C)sc3n(CC(=O)NCCc3ccc(OC)c(OC)c3)c2=O)c1	-3%	-6%	4%	-6%	9%
Cc1cc[n+](-c2[nH]c(=O)sc2/C=N/NC([S-])=Nc2ccccc2)cc1	?	-27%	-2%	-10%	-13%
Cc1cc([N+](=O)[O-])c(C)cc1-c1ccc(/C=N/NC(=O)c2cccnc2)o1	7.1µM*	?	4%	?	5%
CCc1ccc(NC(=O)CCN2C(=O)c3cccnc3C2=O)cc1	-16%	-2%	-6%	4%	-4%
COc1ccc(C(=O)Nc2nc(-c3nnn(-c4cc(OC)ccc4OC)c3C)ns2)cc1	10%	-27%	-2%	?	2%
COc1cc(/C=C(\C#N)C(=O)c2c[nH]c3ccccc23)cc(OC)c1O	16µM*	-8%	-2%	9%	9%
CCCCN(CC)c1nc(N)c2c(N)nc(OCC)cc2c1C#N	?	16µM*[quencher]	-4%	12%	-5%
CCOC(=O)C1CCN(C(=O)c2ccc3c(c2)sc2nc(-c4ccc(OC)cc4)cn23)CC1	-4%	1%	316µM*[quencher]	-1%	-22%
